An excerpt weighted towards active compounds, which were near 0.92% of everything screened.
AGP1 TOR yeast: yeast TOR pathway AGP1-GFP modulation; hit rate 0.02% among 320,000; GFP response vs DMSO, % at 10 µM; S. cerevisiae AGP1-GFP multiplex flow cytometry, 3 h; GFP as percent of DMSO wells; AID 2066;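 active = GFP response relative to DMSO above a set limit, near screen average plus 3 SD, cut at about 150% in these data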;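 note: median GFP channel fluorescence of the gated AGP1 strain per well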
LAP4-GFP MLPCN: yeast TOR pathway LAP4-GFP modulation; GFP response vs DMSO, % at 10 µM; S. cerevisiae LAP4-GFP multiplex, flow cytometry GFP, 3 h; median GFP as percent of DMSO wells; hit rate 0.34% among 320,000;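 active = GFP response vs DMSO above a set limit, about the screen mean plus 3 SD, cut at about 150% in these data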
RPL19A TOR yeast: alters RPL19A-GFP fluorescence in TOR pathway yeast screen. hit rate 0.3% among 330,000. percent response vs DMSO, % at 10 µM. S. cerevisiae RPL19A-GFP strain, flow cytometry, 3 h; stronger effect = lower value;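 active = percent response vs DMSO below 50%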;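 note: median channel GFP fluorescence of the barcoded RPL19A-GFP strain; ratio of sample median GFP to plate DMSO average so 100% = DMSO; lower means less RPL19A-GFP as with rapamycin TOR inhibition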
CIT2 TOR yeast: alters CIT2-GFP fluorescence in TOR pathway yeast screen. S. cerevisiae CIT2-GFP strain, flow cytometry, 3 h; 100 means same as DMSO wells. GFP response vs DMSO, % at 10 µM. hit rate 0.065% among 320,000. AID 2029;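 active = GFP response relative to DMSO above a set limit, near the screen mean plus 3 SD, cut at about 150% in these data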;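 note: ratio of well median GFP fluorescence to mean of DMSO wells on the plate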
MEP2-GFP yeast: alters MEP2-GFP fluorescence in TOR pathway yeast screen; S. cerevisiae MEP2-GFP strain, flow cytometry GFP, 3 h; 100% = DMSO control level; GFP response vs DMSO, % at 10 µM; hit rate 0.51% among 330,000;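 active = GFP response versus DMSO above a set limit, roughly screen mean plus 3 SD, cut at about 180% in these data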;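 note: median GFP fluorescence of the barcode-gated MEP2-GFP cells per well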
LAP4 cherry2: second confirmation of modulators of TOR reporter LAP4-GFP in yeast | hit rate 20% among 590 | shares compounds with LAP4-GFP MLPCN | S. cerevisiae LAP4-GFP strain, flow cytometry GFP, 3 h | AID 2621 | GFP response vs DMSO, % at 10 µM;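 active = GFP signal as percent of the solvent control above about 150%, meaning raised reporter expression, limit read from the data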;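 note: ratio of well median GFP fluorescence to plate DMSO mean so 100% = DMSO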
MEP2-GFP pick2: second confirmation of modulators of TOR reporter MEP2-GFP in yeast | shares compounds with LAP4-GFP MLPCN | hit rate 10% among 590 | AID 2622 | S. cerevisiae MEP2-GFP strain, flow cytometry GFP, 3 h | GFP response vs DMSO, % at 10 µM;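 active = GFP signal above 150% of the solvent control wells, that is a rise of more than half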;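 note: median channel GFP fluorescence of all gated yeast cells per well; ratio of median GFP to plate DMSO average so 100% = DMSO level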
RPL19A-GFP pick2: reconfirmed modulator of RPL19A-GFP TOR reporter in yeast; shares compounds with LAP4-GFP MLPCN; S. cerevisiae RPL19A-GFP strain, flow cytometry GFP, 3 h; stronger effect = lower value; 100% means same as DMSO wells; GFP response vs DMSO, % at 10 µM; hit rate 3% among 590; AID 2623;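 active = under 65% GFP response relative to DMSO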;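 note: median GFP channel fluorescence per well over the all cells gate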
CIT2-GFP pick2: yeast CIT2-GFP TOR reporter modulation, second cherry pick. hit rate 8% among 590. GFP response vs DMSO, % at 10 µM. shares compounds with LAP4-GFP MLPCN. AID 2624. S. cerevisiae CIT2-GFP strain, flow cytometry GFP, 3 h; DMSO control wells read 100%;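 active = GFP response vs DMSO above about 150%, limit read from the data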;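 note: median green fluorescence per well over all gated yeast cells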
AGP1-GFP pick2: reconfirmed modulator of AGP1-GFP TOR reporter in yeast; shares compounds with LAP4-GFP MLPCN; S. cerevisiae AGP1-GFP strain, flow cytometry GFP, 3 h; percent response vs DMSO, % at 10 µM; 590 tested, under 10 active; AID 2643;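 active = over 150 percent of DMSO response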;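 note: median GFP channel fluorescence over all cells without mother daughter split; sample median GFP divided by mean DMSO control so 100% equals DMSO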
s288c autofluor: yeast s288c autofluorescence artifact, counter-screen; fluorescence change (kMESF span) at 33 µM; S. cerevisiae s288c, 520 nm autofluorescence, flow cytometry, 3 h; stronger effect = higher value; zero means same as solvent-only cells; shares compounds with LAP4-GFP MLPCN; 610 tested, under 10 active;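 active = fluorescence span over the dose series, or activity score, above about 33, limit read from the data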
s288c autofl DR: counter-screen for autofluorescence of TOR hits in yeast s288c; shares compounds with LAP4-GFP MLPCN; S. cerevisiae s288c parental, compound autofluorescence, flow cytometry, 3 h; fluorescence change (span) at 33 µM; 110 tested, under 10 active; AID 488829;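 active = fluorescence change span, or the activity score built from it, above 25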
TORC1 bypass: wildtype yeast growth loss with TORC1 bypass cells unaffected. shares compounds with LAP4-GFP MLPCN. S. cerevisiae BY4741 spot growth rating, 48-72 h; stronger effect = lower value. growth rating (0-3) at 30 µM. 120 tested, under 10 active. AID 504456;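 active = growth rating at most 1 for wild type yeast while the TORC1 bypass strain still grows fully, rated 3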
* = called active by the depositor; u = inconclusive; x = not tested or not shown; [ ] = remark or other dose.

SMILES | AGP1 TOR yeast | LAP4-GFP MLPCN | RPL19A TOR yeast | CIT2 TOR yeast | MEP2-GFP yeast | s288c autofluor | others
CCN(Cc1ccccc1)C(=O)c1cc2c(OC)c(OC)c(OC)cc2[nH]1 | 96 | 97 | 104 | 98 | 100 | x
NNC(=O)C1CC(O)CN1S(=O)(=O)c1ccc2ccccc2c1 (stereo unspecified) | 79 | 91 | 91 | 77 | 88 | x
O=C(/C=C/c1ccc(Br)cc1)NC(=S)NNC(=O)c1ccco1 | 85 | 146 | 100 | 138 | 110 | 1.1 | LAP4 cherry2=133;MEP2-GFP pick2=133;RPL19A-GFP pick2=100;CIT2-GFP pick2=114;AGP1-GFP pick2=82
Cc1ccc(C(=O)N(C)CCOc2ccccc2)cc1S(=O)(=O)N1CCCCC1 | 100 | 107 | 104 | 98 | 97 | x
Oc1c(Br)cc(Br)cc1C=NCc1ccc(F)cc1 | 93 | 139 | 101 | 99 | 101 | x
C/C(=N\NC(=O)C1CCCC1)c1ccc(Cl)cc1Cl | 90 | 70 | 105 | 96 | 97 | x
Oc1c(Br)cc(Br)cc1C=Nc1cccnc1 | 60 | 148 | 61 | 87 | 88 | x | LAP4 cherry2=125;MEP2-GFP pick2=123;RPL19A-GFP pick2=70;CIT2-GFP pick2=131;AGP1-GFP pick2=94
CC(C)OC(=O)C1CC(C)(O)C(=O)C(C(=O)OC(C)C)C1c1ccc([N+](=O)[O-])cc1 (stereo unspecified) | 103 | 99 | 98 | 98 | 89 | x
CN(C)NC(=S)Nc1ccc(S(=O)(=O)N2CCCCC2)cc1 | 66 | 97 | 65 | 87 | 100 | -0.1 | LAP4 cherry2=107;MEP2-GFP pick2=108;RPL19A-GFP pick2=100;CIT2-GFP pick2=113;AGP1-GFP pick2=100
O=c1oc2cc(Oc3ccc(C(F)(F)F)cc3[N+](=O)[O-])ccc2c2c1CCC2 | 100 | 91 | 103 | 104 | 96 | x
CC(C)(O)C#Cc1ccc(CN2CCN(C3CCCC3)C(CCO)C2)cc1 (stereo unspecified) | 110 | 169* | 86 | 89 | 93 | x | LAP4 cherry2=99;MEP2-GFP pick2=105;RPL19A-GFP pick2=100;CIT2-GFP pick2=103;AGP1-GFP pick2=100
CCOC(=O)C1(CC)NC(c2ccco2)C2C(=O)N(c3ccc(C)cc3)C(=O)C21 (stereo unspecified) | 99 | 92 | 98 | 94 | 97 | x
CC1(NC(=O)CSc2nnc(-c3c[nH]c4ccccc34)n2C2CC2)CCS(=O)(=O)C1 (stereo unspecified) | 103 | 97 | 103 | 104 | 100 | x
CC(=O)c1ccc(NC(=O)Cn2c3ccccc3c3nc(=O)cc(C)n32)cc1 | 71 | 92 | 56 | 84 | 156 | x | LAP4 cherry2=100;MEP2-GFP pick2=102;RPL19A-GFP pick2=100;CIT2-GFP pick2=97;AGP1-GFP pick2=100
O=C(O)C1Sc2[nH]c(=O)sc2C2c3cc(Br)ccc3OC(=O)C12 (stereo unspecified) | 90 | 151* | 99 | 101 | 112 | 3.3
Cc1cc(=O)oc2cc(Oc3ccc([N+](=O)[O-])cc3C(F)(F)F)ccc12 | 96 | 99 | 96 | 94 | 102 | 0.11 | LAP4 cherry2=105;MEP2-GFP pick2=105;RPL19A-GFP pick2=98;CIT2-GFP pick2=99;AGP1-GFP pick2=103
CCN1/C(=C\C(=S)Nc2ccccc2)Sc2ccccc21 | 98 | 146 | 91 | 98 | 97 | x
COc1cccc(/C=N/Nc2ccc([N+](=O)[O-])cn2)c1O | 99 | 156* | 97 | 97 | 113 | 0.51 | LAP4 cherry2=161*;MEP2-GFP pick2=114;RPL19A-GFP pick2=94;CIT2-GFP pick2=106;AGP1-GFP pick2=91
CN(C)c1nc(C#N)nc(N(C)C)n1 | 104 | 100 | 100 | 101 | 103 | x
CN1CCCC(OC(=O)c2ccccc2Br)C1 (stereo unspecified) | 104 | 87 | 106 | 109 | 99 | x
COc1ccccc1N=c1oc2cc(O)ccc2cc1C(N)=O | u | 94 | 15*[may fluoresce violet] | u | 298*[may fluoresce violet] | x
Cc1ccc(C)c(/C=C/C(=O)c2ccccc(=O)c2O)c1 | 67 | 135 | 91 | 72 | 96 | 14 | LAP4 cherry2=145;MEP2-GFP pick2=168*;RPL19A-GFP pick2=78;CIT2-GFP pick2=152*;AGP1-GFP pick2=82
CC1(C)CC2(C)OC(=N)C1(C#N)C2(C#N)C#N (stereo unspecified) | 103 | 107 | 99 | 97 | 107 | x
O=[N+]([O-])c1cc(O)c2ncccc2c1 | 98 | 169* | 101 | 124 | 104 | 0.71 | s288c autofl DR=1.9;TORC1 bypass=3
COc1cccc2oc3ccc(C#Cc4ccccn4)cc3c(=O)c12 | 87 | 152* | 99 | 72 | 92 | x | LAP4 cherry2=105;MEP2-GFP pick2=93;RPL19A-GFP pick2=94;CIT2-GFP pick2=104;AGP1-GFP pick2=100
COc1ccc2c(/C=C/c3cc[n+](C)cc3)c[nH]c2c1 | 117 | 150* | 116 | 210* | 207* | 5.7
CN(C)S(=O)(=O)c1cccc(C(=O)NCC2CCCCC2)c1 | 108 | 119 | 102 | 98 | 106 | x
